The record followed here is PubChem BioAssay (EPA / NIEHS).

“And” between values parts separate entries of the source, which are not always exact repeats. Identical values can stand only once. Records with an inconclusive call do not appear. A structure can be active in one record and inactive in another. The source made the active and inactive calls. How the source made its calls, unless noted: active means hit-call score of the fitted dose curve at least 0.9, where 1 is the maximum; inconclusive means response in the unintended direction; inactive means score below 0.9.

A short description of experiment [1]: ATG_TAL_CIS: Attagene CIS-FACTORIAL HepG2 Assay for human TAL Basal Promoter (AID 2282966; active means hit-call score of the fitted dose curve at least 0.9, where 1 is the maximum; inactive means score below 0.9;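 further: background control endpoint measuring basal TAL promoter reporter mRNA not a specific factor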). Particulars: HepG2 Attagene cis-factorial TAL promoter reporter; actives raise or lower the signal. In short, it runs like this:
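HepG2 cells were transiently transfected with promoter-driven multiplexed reporter units and dosed for 24 h. Reporter mRNA was measured by RT-PCR with capillary electrophoresis fluorescence; bidirectional fits used DMSO as baseline, serving as a background control.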

The nature of experiment [2]: ATG_TGFb_CIS: Attagene CIS-FACTORIAL HepG2 Assay for human Transforming Growth Factor (TGF) (AID 2282967; active means hit-call score of the fitted dose curve at least 0.9, where 1 is the maximum; inactive means score below 0.9). Particulars: HepG2 Attagene CIS TGFb reporter, mRNA transcription; actives raise or lower the signal. In short, it runs like this: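 Cells were dosed for 24 hours, after which total RNA was reverse-transcribed and reporter sequences amplified, labeled and sized by capillary electrophoresis. Activity was fitted in both directions against DMSO.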

Experiment [3] is described as follows: ATG_VDRE_CIS: Attagene CIS-FACTORIAL HepG2 Assay for human Vitamin D Receptor Element (VDRE) (AID 2282968; active means hit-call score of the fitted dose curve at least 0.9, where 1 is the maximum; inactive means score below 0.9). Conditions: HepG2 VDRE cis-reporter transcription, actives raise or lower the signal. The procedure, abridged:
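Reporter mRNA induction, quantified by capillary electrophoresis of fluorescently labelled RT-PCR products, was read 24 h after dosing HepG2 cells carrying transiently transfected cis-regulated reporter units; gain or loss relative to DMSO.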

Experiment [4] has as its target Estrogen receptor (Homo sapiens) (UniProt P03372). The experiment can be described thus: ATG_ERa_TRANS: Attagene TRANS-FACTORIAL HepG2 Assay for human Estrogen Receptor alpha (ERa) (AID 2282970). Conditions: HepG2 Attagene TRANS ERa GAL4 reporter, mRNA. The procedure, abridged:
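HepG2 cells transiently transfected with multiplexed GAL4-UAS reporter units; ERa activity read via exogenous chimeric NR-Gal4 protein. After 24 hour compound exposure, reporter mRNA measured by RT-PCR with 6-FAM labelling and capillary electrophoresis; gain-of-signal fitted relative to DMSO.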

The target of experiment [5] is Steroid hormone receptor ERR1 (Homo sapiens) (UniProt P11474). Kind of experiment: ATG_ERRa_TRANS: Attagene TRANS-FACTORIAL HepG2 Assay for human Estrogen-Related Receptor alpha (ERRa) (AID 2282971). Particulars: HepG2 Attagene TRANS reporter, ERRa transactivation. The procedure, abridged: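 HepG2 cells transiently transfected with multiplexed GAL4-UAS reporter units reading chimeric ERRa-Gal4 activity; 24 h compound exposure. Reporter mRNA measured by RT-PCR, 6-FAM labelling, HpaI digest and capillary electrophoresis; gain of signal fitted versus DMSO baseline.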

Experiment [6] deals with X-box-binding protein 1 (Homo sapiens) (UniProt P17861). Kind of experiment: ATG_Xbp1_CIS: Attagene CIS-FACTORIAL HepG2 Assay for human X-box Binding Protein 1 (XBP1) (AID 2282972; active means hit-call score of the fitted dose curve at least 0.9, where 1 is the maximum; inactive means score below 0.9). Particulars: HepG2 XBP1 cis-element reporter, Attagene multiplex; actives raise or lower the signal. In short, it runs like this:
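After a 24-hour chemical exposure of HepG2 cells carrying cis-regulated reporters, reporter mRNA levels are assessed. Quantification uses RT-PCR, 6-FAM labelling and capillary electrophoresis. Gain- or loss-of-signal is fitted against DMSO.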

The nature of experiment [7]: ATG_M_19_TRANS: Attagene TRANS-FACTORIAL HepG2 Assay for M19 Transcription Factor (Internal Marker) (AID 2282974). Particulars: HepG2 Attagene TRANS-FACTORIAL M19 internal marker reporter. In short, it runs like this:
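Background-control readout: after 24 h chemical exposure of transfected HepG2 carrying GAL4-driven reporter units, RNA was reverse-transcribed, amplified, fluorescently labeled and sized by capillary electrophoresis; gain-of-signal fit against DMSO.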

A short description of experiment [8]: ATG_GAL4_TRANS: Attagene TRANS-FACTORIAL HepG2 Assay for GAL4 (Internal Marker) (AID 2282976). Particulars: HepG2 Attagene TRANS GAL4 internal marker reporter. The procedure, abridged: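 HepG2 cells transiently transfected with multiplexed GAL4-UAS reporter constructs were dosed for 24 h. Reporter mRNA was measured by RT-PCR, 6-FAM primer extension, HpaI digestion and capillary electrophoresis, and gain of signal was fitted relative to DMSO.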

Experiment [9] deals with Estrogen-related receptor gamma (Homo sapiens) (UniProt P62508). The experiment can be described thus: ATG_ERRg_TRANS: Attagene TRANS-FACTORIAL HepG2 Assay for human Estrogen-Related Receptor gamma (ERRg) (AID 2282977).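 Further: hits increase reporter signal over DMSO so potencies reflect activators.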 Particulars: HepG2 Attagene TRANS reporter, ERRg transactivation. In short, it runs like this:
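Transfect HepG2 with multiple GAL4-UAS reporter transcription units; dose chemicals 24 h; isolate RNA, reverse-transcribe with oligo(dT), PCR-amplify, label with 6-FAM, digest with HpaI; size fragments by capillary electrophoresis. DMSO serves as negative control.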

Experiment [10] has as its target Bile acid receptor (Homo sapiens) (UniProt Q96RI1). The experiment can be described thus: ATG_FXR_TRANS: Attagene TRANS-FACTORIAL HepG2 Assay for Farnesoid X Receptor (FXR) (AID 2282979).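 Further: hits raise reporter mRNA above DMSO so AC50 marks FXR activation.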 Particulars: HepG2 Attagene TRANS FXR-GAL4 reporter transcription. The procedure, abridged:
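HepG2 cells transiently transfected with reporter constructs in which a chimeric FXR-GAL4 protein drives a GAL4-UAS reporter; 24 h compound exposure. Reporter mRNA measured by RT-PCR, FAM labelling, HpaI digestion and capillary electrophoresis; gain-of-signal versus DMSO.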

In experiment [11] the target is Oxysterols receptor LXR-alpha (Homo sapiens) (UniProt Q13133). Kind of experiment: ATG_LXRa_TRANS: Attagene TRANS-FACTORIAL HepG2 Assay for human Liver X Receptor alpha (LXRa) (AID 2282980). Conditions: HepG2 Attagene TRANS reporter, LXRa transactivation. In short, it runs like this:
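HepG2 cells were transiently transfected with multiplexed reporter units driven by chimeric LXRa–GAL4 fusion proteins, then dosed for 24 h. Reporter mRNA was quantified by RT-PCR, fluorescent labelling and capillary electrophoresis; gain of signal fitted against DMSO baseline.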

Experiment [12] has as its target Hepatocyte nuclear factor 4-alpha (Homo sapiens) (UniProt P41235). Kind of experiment: ATG_HNF4a_TRANS: Attagene TRANS-FACTORIAL HepG2 Assay for human Hepatocyte Nuclear Factor 4 alpha (HNF4a) (AID 2282982). Particulars: HepG2 HNF4a transactivation reporter, mRNA readout. In short, it runs like this:
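Readout is fluorescent reporter-transcript fragments resolved by capillary electrophoresis after RT-PCR from HepG2 cells dosed for 24 h. Cells carried transfected GAL4-UAS reporter constructs measuring exogenous NR-GAL4 chimera activity; DMSO served as baseline.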

A short description of experiment [13]: ATG_M_32_TRANS: Attagene TRANS-FACTORIAL HepG2 Assay for M32 Transcription Factor (Internal Marker) (AID 2282984). Conditions: HepG2 Attagene TRANS M32 internal marker reporter. In short, it runs like this: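 Measures reporter mRNA induction in human HepG2 liver cells after 24 h chemical treatment. Transcripts from transiently transfected GAL4-UAS reporter units are amplified, fluorescently labelled and sized by capillary electrophoresis; gain of signal relative to DMSO.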

The target in experiment [14] is Nuclear receptor subfamily 4 group A member 2 (Homo sapiens) (UniProt P43354). The experiment can be described thus: ATG_NURR1_TRANS: Attagene TRANS-FACTORIAL HepG2 Assay for human Nuclear Receptor Related Protein 1 (NURR1) (AID 2282985). Particulars: HepG2 Attagene TRANS reporter, mRNA readout. The procedure, abridged:
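Transient transfection of HepG2, human liver cells, with multiple GAL4-UAS reporter transcription units. Cells dosed 24 h, RNA isolated, reverse-transcribed, PCR-amplified, FAM-labelled, HpaI-digested, sized by capillary electrophoresis. DMSO served as negative control.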

For experiment [15], the target named is Transcriptional activator Myb (Homo sapiens) (UniProt P10242). The experiment can be described thus: ATG_Myb_CIS: Attagene CIS-FACTORIAL HepG2 Assay for human Myeloblastosis (Myb) Proto-Oncogene Transcription Factor (AID 2282986; active means hit-call score of the fitted dose curve at least 0.9, where 1 is the maximum; inactive means score below 0.9). Conditions: HepG2 Attagene CIS-FACTORIAL Myb reporter transcription; actives raise or lower the signal. The procedure, abridged:
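Reporter mRNA is quantified by RT-PCR and capillary electrophoresis 24 h after dosing HepG2 cells transfected with cis-regulated reporter units, which track endogenous transcription factor activity. Gain and loss of signal are fitted versus DMSO baseline.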

In experiment [16] the target is Nuclear respiratory factor 1 (Homo sapiens) (UniProt Q16656). The experiment can be described thus: ATG_NRF1_CIS: Attagene CIS-FACTORIAL HepG2 Assay for human Nuclear Respiratory Factor 1 (NRF1) Orphan Gene (AID 2282987; active means hit-call score of the fitted dose curve at least 0.9, where 1 is the maximum; inactive means score below 0.9). Particulars: HepG2 NRF1 cis-element reporter, Attagene multiplex; actives raise or lower the signal. The procedure, abridged:
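Endogenous NRF1-driven reporter transcription in transfected HepG2 cells after 24 h treatment. Readout: RT-PCR products, 6-FAM labelled and resolved by capillary electrophoresis; changes fitted both directions relative to DMSO.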

Experiment [17] has as its target Nuclear receptor subfamily 1 group I member 3 (Homo sapiens) (UniProt Q14994). Kind of experiment: ATG_CAR_TRANS: Attagene TRANS-FACTORIAL HepG2 Assay for human Constitutive Androstane Receptor (CAR) (AID 2282969).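 Further: activators raise reporter mRNA above DMSO so AC50 marks induction.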 Particulars: HepG2 Attagene TRANS-FACTORIAL CAR reporter. In short, it runs like this:
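Readout is reporter mRNA induction, quantified by fluorescent primer extension and capillary electrophoresis after RT-PCR. Cells were HepG2 transiently carrying chimeric NR-Gal4 constructs with GAL4-UAS reporters, treated for 24 h; activity scored upward from DMSO.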

The target of experiment [18] is Glucocorticoid receptor (Homo sapiens) (UniProt P04150). The experiment can be described thus: ATG_GR_TRANS: Attagene TRANS-FACTORIAL HepG2 Assay for human Glucocorticoid Receptor (GR) (AID 2282978).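 Further: activators score as hits since higher reporter transcript over DMSO is fitted.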 Particulars: HepG2 Attagene TRANS GR reporter, mRNA transcription. In short, it runs like this: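 Readout is reporter transcript from a chimeric GR-Gal4 acting on GAL4-UAS in transfected human HepG2 liver cells after 24 h exposure, quantified by RT-PCR and capillary electrophoresis. Activation fitted upward against DMSO.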

Experiment [19] is described as follows: ATG_M_06_TRANS: Attagene TRANS-FACTORIAL HepG2 Assay for M06 Transcription Factor (Internal Marker) (AID 2282983).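 Further: reporter transcript level by RT-PCR then capillary electrophoresis fluorescence.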 Particulars: HepG2 Attagene TRANS M06 internal marker reporter. In short, it runs like this:
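HepG2 cells transiently transfected with multiplexed GAL4-UAS reporter transcription units; after 24 h compound exposure, reporter mRNA measured by RT-PCR, FAM-labelled primer extension, HpaI digestion and capillary electrophoresis. Gain-of-signal fitted versus DMSO baseline; background control readout.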

Sequence of Glucocorticoid receptor (Homo sapiens) (P04150 whole entry, looked up, the tested form may be a part): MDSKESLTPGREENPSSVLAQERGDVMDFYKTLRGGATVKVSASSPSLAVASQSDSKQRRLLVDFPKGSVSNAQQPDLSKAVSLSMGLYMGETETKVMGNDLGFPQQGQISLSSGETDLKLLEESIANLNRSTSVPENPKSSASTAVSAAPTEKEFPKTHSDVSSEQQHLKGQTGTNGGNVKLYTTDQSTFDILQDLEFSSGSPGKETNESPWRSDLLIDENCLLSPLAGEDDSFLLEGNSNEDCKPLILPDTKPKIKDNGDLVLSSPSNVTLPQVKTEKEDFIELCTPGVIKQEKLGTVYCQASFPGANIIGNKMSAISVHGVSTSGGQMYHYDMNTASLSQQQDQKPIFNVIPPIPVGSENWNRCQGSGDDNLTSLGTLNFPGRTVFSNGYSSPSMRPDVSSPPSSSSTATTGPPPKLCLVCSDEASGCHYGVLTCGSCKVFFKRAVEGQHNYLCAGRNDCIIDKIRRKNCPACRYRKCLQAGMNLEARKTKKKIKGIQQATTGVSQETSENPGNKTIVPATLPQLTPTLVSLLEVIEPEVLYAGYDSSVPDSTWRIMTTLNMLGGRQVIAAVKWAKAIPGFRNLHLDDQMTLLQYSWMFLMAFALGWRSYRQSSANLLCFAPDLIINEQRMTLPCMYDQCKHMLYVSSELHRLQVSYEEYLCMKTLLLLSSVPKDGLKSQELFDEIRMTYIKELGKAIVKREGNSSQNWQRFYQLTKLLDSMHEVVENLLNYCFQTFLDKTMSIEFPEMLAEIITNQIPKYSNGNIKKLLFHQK
Sequence of Oxysterols receptor LXR-alpha (Homo sapiens) (Q13133 whole entry, looked up, the tested form may be a part): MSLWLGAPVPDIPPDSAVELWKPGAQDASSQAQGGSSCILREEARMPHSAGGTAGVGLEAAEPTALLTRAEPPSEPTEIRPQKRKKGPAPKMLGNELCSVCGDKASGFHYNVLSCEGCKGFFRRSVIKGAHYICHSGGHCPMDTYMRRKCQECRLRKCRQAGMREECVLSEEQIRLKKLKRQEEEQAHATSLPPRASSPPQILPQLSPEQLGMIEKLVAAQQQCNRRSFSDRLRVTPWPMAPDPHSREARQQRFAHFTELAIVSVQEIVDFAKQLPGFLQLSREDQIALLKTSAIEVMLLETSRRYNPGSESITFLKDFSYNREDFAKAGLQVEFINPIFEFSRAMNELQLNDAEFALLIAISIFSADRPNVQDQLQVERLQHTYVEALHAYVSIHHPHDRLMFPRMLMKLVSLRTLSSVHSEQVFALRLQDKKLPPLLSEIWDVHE
Sequence of Estrogen receptor (Homo sapiens) (P03372 whole entry, looked up, the tested form may be a part): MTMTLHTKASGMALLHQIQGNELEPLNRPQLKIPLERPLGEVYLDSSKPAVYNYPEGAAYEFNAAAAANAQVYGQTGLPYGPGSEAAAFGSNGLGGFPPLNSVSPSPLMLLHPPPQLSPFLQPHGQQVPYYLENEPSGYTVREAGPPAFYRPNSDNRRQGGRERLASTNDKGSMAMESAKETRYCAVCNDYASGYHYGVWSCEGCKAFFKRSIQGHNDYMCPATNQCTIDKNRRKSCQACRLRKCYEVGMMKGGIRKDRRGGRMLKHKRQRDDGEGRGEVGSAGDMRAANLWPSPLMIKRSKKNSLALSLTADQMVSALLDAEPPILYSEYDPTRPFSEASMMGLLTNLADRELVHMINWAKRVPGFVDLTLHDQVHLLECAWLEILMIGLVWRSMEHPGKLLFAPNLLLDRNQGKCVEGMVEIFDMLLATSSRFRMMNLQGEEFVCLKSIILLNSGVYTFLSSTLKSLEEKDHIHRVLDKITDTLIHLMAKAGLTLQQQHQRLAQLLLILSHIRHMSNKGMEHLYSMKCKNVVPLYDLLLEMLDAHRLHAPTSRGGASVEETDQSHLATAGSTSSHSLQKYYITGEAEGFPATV
Sequence of Bile acid receptor (Homo sapiens) (Q96RI1 whole entry, looked up, the tested form may be a part): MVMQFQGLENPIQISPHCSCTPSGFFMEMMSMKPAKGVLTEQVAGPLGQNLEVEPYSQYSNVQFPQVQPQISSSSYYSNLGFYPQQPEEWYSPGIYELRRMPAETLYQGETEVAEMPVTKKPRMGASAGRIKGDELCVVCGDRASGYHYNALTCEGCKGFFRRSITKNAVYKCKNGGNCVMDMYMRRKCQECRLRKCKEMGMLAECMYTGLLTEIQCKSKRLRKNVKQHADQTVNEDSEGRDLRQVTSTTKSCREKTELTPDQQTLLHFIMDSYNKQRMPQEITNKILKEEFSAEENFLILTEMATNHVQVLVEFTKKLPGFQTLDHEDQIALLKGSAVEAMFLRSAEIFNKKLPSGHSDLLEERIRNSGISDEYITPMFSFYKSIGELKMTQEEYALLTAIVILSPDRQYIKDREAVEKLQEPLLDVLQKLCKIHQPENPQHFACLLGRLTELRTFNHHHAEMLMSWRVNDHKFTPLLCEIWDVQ
Sequence of Nuclear respiratory factor 1 (Homo sapiens) (Q16656 whole entry, looked up): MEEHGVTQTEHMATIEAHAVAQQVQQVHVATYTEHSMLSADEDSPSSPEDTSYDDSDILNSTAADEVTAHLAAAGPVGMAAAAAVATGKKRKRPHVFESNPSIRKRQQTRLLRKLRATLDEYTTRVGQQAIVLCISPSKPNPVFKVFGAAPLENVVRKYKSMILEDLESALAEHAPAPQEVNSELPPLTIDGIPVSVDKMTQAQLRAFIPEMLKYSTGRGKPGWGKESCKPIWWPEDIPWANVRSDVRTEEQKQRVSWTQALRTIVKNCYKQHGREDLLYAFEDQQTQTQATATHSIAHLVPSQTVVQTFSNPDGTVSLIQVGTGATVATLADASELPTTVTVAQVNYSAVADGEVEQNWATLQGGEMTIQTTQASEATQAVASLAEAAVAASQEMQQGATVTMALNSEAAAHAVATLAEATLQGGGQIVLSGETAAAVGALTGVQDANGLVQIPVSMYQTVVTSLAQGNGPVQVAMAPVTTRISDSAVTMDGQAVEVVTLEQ
Sequence of X-box-binding protein 1 (Homo sapiens) (P17861 whole entry, looked up): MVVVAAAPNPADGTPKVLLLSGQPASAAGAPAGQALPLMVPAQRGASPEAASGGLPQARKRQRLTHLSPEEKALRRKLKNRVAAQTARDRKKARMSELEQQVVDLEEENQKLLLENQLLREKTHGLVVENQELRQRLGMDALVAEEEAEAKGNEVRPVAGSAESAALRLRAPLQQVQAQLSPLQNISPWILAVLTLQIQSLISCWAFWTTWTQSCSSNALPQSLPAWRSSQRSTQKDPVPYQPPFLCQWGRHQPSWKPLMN
Sequence of Transcriptional activator Myb (Homo sapiens) (P10242 whole entry, looked up): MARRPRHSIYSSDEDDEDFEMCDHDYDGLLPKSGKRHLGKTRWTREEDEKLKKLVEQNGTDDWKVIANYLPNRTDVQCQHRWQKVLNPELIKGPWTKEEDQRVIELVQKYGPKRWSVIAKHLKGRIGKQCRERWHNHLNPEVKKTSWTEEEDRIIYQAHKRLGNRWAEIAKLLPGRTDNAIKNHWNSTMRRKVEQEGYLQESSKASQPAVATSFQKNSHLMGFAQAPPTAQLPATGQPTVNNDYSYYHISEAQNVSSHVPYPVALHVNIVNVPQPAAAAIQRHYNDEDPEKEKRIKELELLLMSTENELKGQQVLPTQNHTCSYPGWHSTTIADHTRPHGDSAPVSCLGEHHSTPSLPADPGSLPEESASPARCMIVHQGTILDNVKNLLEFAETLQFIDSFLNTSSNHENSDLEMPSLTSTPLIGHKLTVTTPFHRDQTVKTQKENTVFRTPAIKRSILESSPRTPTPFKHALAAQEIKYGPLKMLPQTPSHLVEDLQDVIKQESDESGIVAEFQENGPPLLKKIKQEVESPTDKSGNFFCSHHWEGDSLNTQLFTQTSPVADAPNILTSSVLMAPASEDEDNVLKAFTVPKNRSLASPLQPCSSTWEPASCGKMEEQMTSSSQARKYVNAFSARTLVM
Sequence of Hepatocyte nuclear factor 4-alpha (Homo sapiens) (P41235 whole entry, looked up, the tested form may be a part): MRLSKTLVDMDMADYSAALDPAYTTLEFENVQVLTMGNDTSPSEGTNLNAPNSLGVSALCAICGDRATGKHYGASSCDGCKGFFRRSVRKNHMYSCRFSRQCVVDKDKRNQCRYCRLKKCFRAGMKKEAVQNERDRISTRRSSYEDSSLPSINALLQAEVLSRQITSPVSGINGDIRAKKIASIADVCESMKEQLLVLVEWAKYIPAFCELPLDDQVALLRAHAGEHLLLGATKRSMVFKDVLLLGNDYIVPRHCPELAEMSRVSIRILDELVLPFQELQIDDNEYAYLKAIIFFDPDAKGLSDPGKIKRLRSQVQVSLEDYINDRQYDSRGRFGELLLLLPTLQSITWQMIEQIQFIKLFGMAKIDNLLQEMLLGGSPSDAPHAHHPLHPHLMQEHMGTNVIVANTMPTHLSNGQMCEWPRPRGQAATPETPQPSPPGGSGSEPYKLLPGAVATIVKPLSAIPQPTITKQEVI
Sequence of Nuclear receptor subfamily 1 group I member 3 (Homo sapiens) (Q14994 whole entry, looked up, the tested form may be a part): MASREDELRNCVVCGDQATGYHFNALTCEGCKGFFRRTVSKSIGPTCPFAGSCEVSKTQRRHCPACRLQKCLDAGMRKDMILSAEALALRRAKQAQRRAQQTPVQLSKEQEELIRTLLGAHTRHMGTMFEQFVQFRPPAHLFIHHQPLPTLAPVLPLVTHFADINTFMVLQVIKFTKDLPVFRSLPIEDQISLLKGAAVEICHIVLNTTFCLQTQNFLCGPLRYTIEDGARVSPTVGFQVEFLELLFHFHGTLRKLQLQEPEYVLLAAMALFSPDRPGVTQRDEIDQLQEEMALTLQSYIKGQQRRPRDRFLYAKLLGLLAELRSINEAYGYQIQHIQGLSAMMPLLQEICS
Sequence of Estrogen-related receptor gamma (Homo sapiens) (P62508 whole entry, looked up, the tested form may be a part): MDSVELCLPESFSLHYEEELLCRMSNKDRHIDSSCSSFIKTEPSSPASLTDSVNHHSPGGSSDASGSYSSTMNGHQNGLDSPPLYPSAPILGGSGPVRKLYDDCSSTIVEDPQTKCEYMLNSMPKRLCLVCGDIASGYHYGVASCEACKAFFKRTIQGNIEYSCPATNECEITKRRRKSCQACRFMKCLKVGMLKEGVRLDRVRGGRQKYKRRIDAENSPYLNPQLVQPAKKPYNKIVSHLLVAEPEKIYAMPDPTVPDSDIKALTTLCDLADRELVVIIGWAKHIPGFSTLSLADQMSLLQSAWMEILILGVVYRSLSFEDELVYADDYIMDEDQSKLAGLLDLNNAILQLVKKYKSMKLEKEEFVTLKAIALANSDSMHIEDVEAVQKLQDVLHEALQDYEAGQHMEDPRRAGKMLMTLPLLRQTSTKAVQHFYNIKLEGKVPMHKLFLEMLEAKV

With `OC12N=C(c3ccccc3)SC1Cc1cc(Cl)ccc12` (stereo unspecified), the compound was called inactive in experiment [1], in experiment [2], in experiment [3], in [5], in [6] and in [7]. The call in experiment [8], in experiment [9], in experiment [10], in [11], in experiment [12] and in experiment [13] was inactive. For the same compound, the outcome in [14], in experiment [15] and in experiment [16] was inactive. Moreover, in experiment [4], the concentration at half-maximal activity (AC50) was 3.97 µM (active).
With `CCCCCCCCN(C)CCCCCCCC`, the call in experiment [1], in experiment [2], in [3], in experiment [17], in experiment [6] and in experiment [7] was inactive. In addition, the result in experiment [8], in experiment [9], in [18], in experiment [12], in experiment [19] and in experiment [13] was inactive. Moreover, the outcome in experiment [14], in [15] and in experiment [16] was inactive. The AC50 in experiment [4] was 30.4 µM (active).
Regarding `CCCOC(=O)c1cc(O)c(O)c(O)c1`, the compound was classed as inactive in [1], in experiment [2], in [3], in experiment [6], in experiment [7] and in [10]. For the same compound, the call in experiment [12], in [19], in experiment [14], in experiment [15] and in experiment [16] was inactive. Further, the AC50 in [4] was 14.5 µM (active).
Regarding `O=c1c(-c2ccc(O)cc2)coc2cc(O)cc(O)c12`, the AC50 in experiment [1] was 77.3 µM (active) and 100 µM (active) and 27 µM (active); in experiment [3], 61.3 µM (active). Besides, the compound was classed as inactive in experiment [1], in [2], in experiment [3], in experiment [17], in experiment [6] and in experiment [7]. For the same compound, the compound was called inactive in experiment [8], in [18], in experiment [10], in experiment [11], in [12] and in experiment [19]. Besides, the compound was classed as inactive in experiment [14], in experiment [15] and in experiment [16].

Usually AC50 stands for the concentration at which the activity in the assay is half-maximal.
